A short description of this assay: qHTS profiling of the MIPE4 collection as inhibitors of Plasmodium falciparum (3D7) proliferation (AID 743344).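 Also: scaled between DMSO vehicle wells and 0.29 µM artemisinin as full inhibition.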 Conditions: P. falciparum 3D7 in erythrocytes, SYBR Green DNA fluorescence, 72 h; at 28.5 µM unless noted. From the text:
Plasmodium falciparum is a virulent malarial parasite that kills 1-2 million people worldwide each year. Transmitted by mosquitoes, the sporozoite form of the parasite enters the blood stream to infect hepatocytes, where they become merozoites that infect red blood cells (erythrocytes). Within erythrocytes, merozoites begin a […] cycle of growth and division, after which the parasite is released to infect new red blood cells. Gametocytes, which form within erythrocytes as well, circulate in the bloodstream and are ingested by the mosquito, thereby completing the life cycle. To profile malarial isolates for differential chemical responses and to identify inhibitors of malarial growth, an assay that measures P. falciparum growth and replication within erythrocytes was employed. This assay uses a DNA binding fluorescent dye (SYBR Green) to detect parasite DNA following cell lysis. Because mature erythrocytes lack DNA, only Plasmodium-derived DNA is detected.
The SYBR Green viability assay was adapted from a method described previously (Plouffe et al., 2008). For screening 3 ul culture medium was dispensed into 1536 well black clear bottom plates (Aurora Biotechnologies) using a Multidrop Combi (Thermo Fisher Scientific Inc.), 23 nL compounds in DMSO were added by a pin tool (Kalypsys), and 5 ul of erythrocytes infected with P. falciparum (0.3% parasitemia, 2.5% hematocrit final concentration) were added. The plates were incubated at 37 C in a humidified incubator in 5% CO2 for 72 h, and 2 ul lysis buffer (20 mM Tris HCl, 10 mM EDTA, 0.16% saponin, 1.6% triton X, 10X SYBR Green I supplied as 10,000X […] by Invitrogen) was added to each well. The plates were mixed for 25 sec with gentle shaking and incubated overnight at room temperature in the dark. The following morning, fluorescence intensity at 485(14) nm excitation and 535(25) nm emission wavelengths was measured on an EnVision (Perkin Elmer) plate reader. Plate reads were normalized relative to the control inhibitor (0.29 uM artemisinin) and vehicle (DMSO) wells present on each plate and then corrected by an algorithm using vehicle-only control plates at the beginning and end of the compound plate stack.
A general note: Quantitative high-throughput screening tests each substance at several concentrations.
`O=C(O)CCCCC(CCSCc1ccccc1)SCc1ccccc1` (stereo not given): the parasite growth, % of DMSO control worked out at 76.2%. `N#CNC(=NCCCCCCOc1ccc(Cl)cc1)Nc1ccncc1` yielded a parasite growth, % of DMSO control of 12.1%. Consider `c1ccc2c(Oc3nc(Nc4ccc(N5CCOCC5)cc4)c4ncn(C5CCCCC5)c4n3)cccc2c1`, for which the parasite growth, % of DMSO control amounted to 6.5%. The compound `N#Cc1c(NC(=O)c2cccc3ccccc23)sc2c1CCCC2` registered a parasite growth, % of DMSO control of 69.2%. The same measure for `CC(=O)N1CCN(c2ccc(OCc3nn(C)c(C)c3-c3cccc4c(CCCOc5cccc6ccccc56)c(C(=O)O)n(Cc5cccnc5)c34)cc2)CC1`: 5.7%; for `COc1cc2ncnc(Nc3cccc(Br)c3)c2cc1OC`: 8.2%. For `C[C@@]12C(=O)OC(=O)[C@@]1(C)C1CCC2O1`, the parasite growth, % of DMSO control is 12.4%. The compound `CC[C@@]1([C@@H]2O[C@@H]([C@H]3O[C@@](O)(CO)[C@H](C)C[C@H]3C)C[C@H]2C)CC[C@H]([C@]2(C)CC[C@]3(C[C@H](O)[C@@H](C)[C@@H]([C@@H](C)[C@@H](OC)[C@H](C)C(=O)O)O3)O2)O1` showed a parasite growth, % of DMSO control of 5.35% [at 9.64 µM]. The same measure for `O=C(O)C=Cc1ccc(Cn2ccnc2)cc1`: 90.5%; for `Cn1cc(CNCC2CCN(c3ncc(C(=O)NO)cn3)CC2)c2ccccc21`: 4.76%. The figure for `CN(C)CCN1C(=O)c2cccc3cc(N)cc(c23)C1=O` is 18.3%; for `NC(=O)Nc1sc(-c2ccc(F)cc2)cc1C(N)=O` it is 6.58%; for `COC1=C(OC)C(=O)C(CC=C(C)CCC=C(C)CCC=C(C)CCC=C(C)CCC=C(C)CCC=C(C)CCC=C(C)CCC=C(C)CCC=C(C)CCC=C(C)C)=C(C)C1=O` it is 94.3%. In turn, `Cc1cnc(NC(=O)Nc2cc(Br)c(C)cc2OC[C@@H]2CNCCO2)cn1` had a parasite growth, % of DMSO control of 5.93%.

As for `CCCNS(=O)(=O)Nc1ncnc(OCCOc2ncc(Br)cn2)c1-c1ccc(Br)cc1`, the parasite growth, % of DMSO control worked out at 102%.

The compound `O=C(O)C[C@H](O)C[C@H](O)C=Cc1c(C2CC2)nc2ccccc2c1-c1ccc(F)cc1` registered a parasite growth, % of DMSO control of 94%. Turning to `C[C@]12C=CC(=O)N[C@@H]1CC[C@H]1[C@H]3CC[C@@H](C(=O)Nc4cc(C(F)(F)F)ccc4C(F)(F)F)[C@@]3(C)CC[C@@H]12`, the parasite growth, % of DMSO control is 9.6%. The same measure for `COc1cc(C)c(C=CC(C)=CC=CC(C)=CC(=O)O)c(C)c1C`: 85.8%; for `O=c1c(O)c(-c2ccc(O)c(O)c2)oc2cc(O)ccc12`: 5.73%; for `CCCCCCCCCCCCCCCC(=O)OC[C@@H](NC(=O)C(Cl)Cl)[C@H](O)c1ccc([N+](=O)[O-])cc1`: 101%. With `CCc1ccc(C(=O)Nc2cc(CN3CCN(C)CC3)cc(C(F)(F)F)c2)cc1C#Cc1cnc2ccnn2c1`, the parasite growth, % of DMSO control came out at 5.7%. The compound `Cn1cc(C[C@@H](N)C(=O)O)c2ccccc21` gave a parasite growth, % of DMSO control of 103% [at 9.64 µM].

`O=C(C=CC=Cc1ccc2c(c1)OCO2)N1CCCCC1` came in with a parasite growth, % of DMSO control of 87.5%. The figure for `CCOC(=O)N1CCN([N+]([O-])=NOc2ccc([N+](=O)[O-])cc2C#N)CC1` is 10.5%; for `N#Cc1c(C2CCNCC2)cc(-c2c(O)cccc2OCC2CC2)nc1N` it is 12%. As to `COc1cc(C(C)C)c(Oc2cnc(NC(CO)CO)nc2N)cc1I`, the parasite growth, % of DMSO control was found to be 82.2%.

`CC[C@H]1OC(=O)[C@H](C)[C@@H](O[C@H]2C[C@@](C)(OC)[C@@H](O)[C@H](C)O2)[C@H](C)[C@@H](O[C@@H]2O[C@@H](C)C[C@H](N(C)C)[C@@H]2O)[C@](C)(O)C[C@@H](C)C(=O)[C@H](C)[C@@H](O)[C@]1(C)O` registered a parasite growth, % of DMSO control of 60.1%. The figure for `CON=C(C(=O)N[C@@H]1C(=O)N2C(C(=O)O)=C(CSC(=O)c3ccco3)CS[C@H]12)c1csc(N)n1` is 88.2%; for `C[C@@]12C[C@@]3(O)O[C@@H](O1)[C@]1(COC(=O)c4ccccc4)[C@@H]3C[C@@]12O[C@@H]1O[C@H](CO)[C@@H](O)[C@H](O)[C@@H]1O` it is 90.9%.

As for `CCN(CC)CCNC(=O)c1c(C)[nH]c(C=C2C(=O)Nc3ccc(F)cc32)c1C`, the parasite growth, % of DMSO control was found to be 4.82% [at 57.5 µM]. On to `CN(CC(=O)N(Cc1ccc(C2CCCCC2)cc1)c1ccc(C(=O)O)c(O)c1)S(=O)(=O)c1c(F)c(F)c(F)c(F)c1F`, for which the parasite growth, % of DMSO control is 51%. The figure for `O=C(CCCCCCC(=O)Nc1cccnc1)NO` is 5.14%; for `C=C[C@@H]1CN2CCC1C[C@H]2[C@H](O)c1ccnc2ccc(OC)cc12` (stereo not given in full) it is 10.4%; for `CC(C)(O)[C@H]1CC[C@@](C)([C@H]2[C@@H](O)C[C@@]3(C)[C@@H]4C[C@H](O[C@@H]5O[C@H](CO)[C@@H](O)[C@H](O)[C@@H]5O)[C@H]5C(C)(C)[C@@H](O[C@@H]6OC[C@@H](O)[C@H](O)[C@@H]6O)CC[C@@]56C[C@@]46CC[C@]23C)O1` it is 90.6%. The same measure for `O=C(Nc1ccc(Oc2ccnc3[nH]ccc23)c(F)c1)c1cccn(-c2ccc(F)cc2)c1=O`: 35.8%; for `CCCCCN=C(N)NN=Cc1c[nH]c2ccc(OC)cc12`: 7.63%; for `COc1cc(C)c(Sc2cnc(NC(=O)c3ccc(CNC(C)C(C)(C)C)cc3)s2)cc1C(=O)N1CCN(C(C)=O)CC1` (stereo not given): 7.09%. On to `COc1cccc2c1C(=O)c1c(O)c3c(c(O)c1C2=O)C[C@@](O)(C(C)=O)C[C@H]3O[C@H]1C[C@H](N)[C@H](O)[C@H](C)O1`, for which the parasite growth, % of DMSO control was determined as 13.5%. The figure for `C=CC(=O)N1CCc2ccc(-n3c(=O)ccc4cnc5ccc(-c6cnn(C)c6)cc5c43)cc21` is 5.53%; for `CCN1CCN(C(=O)N[C@H](C(=O)N[C@@H]2C(=O)N3C(C(=O)O)=C(CSc4nnnn4C)CS[C@@H]23)c2ccc(O)cc2)C(=O)C1=O` it is 91.3% [at 9.64 µM].

The values above are taken from PubChem BioAssay (NCATS).
